Experimental data reported in PubChem BioAssay.
Calls of active or inactive are those of the source. How the calls were made is not given here.

target: Pantothenate synthetase (Mycobacterium tuberculosis (strain ATCC 25618 / H37Rv)) (UniProt P9WIL5); assay: Coupled enzyme confirmation of inhibitors against recombinant Mtb PanC (AID 375); conditions: coupled enzyme assay; at 10 µM, active compounds read high;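 further: 0% = full reaction with vehicle and 100% = no enzyme background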
Sequence (P9WIL5 whole entry, looked up): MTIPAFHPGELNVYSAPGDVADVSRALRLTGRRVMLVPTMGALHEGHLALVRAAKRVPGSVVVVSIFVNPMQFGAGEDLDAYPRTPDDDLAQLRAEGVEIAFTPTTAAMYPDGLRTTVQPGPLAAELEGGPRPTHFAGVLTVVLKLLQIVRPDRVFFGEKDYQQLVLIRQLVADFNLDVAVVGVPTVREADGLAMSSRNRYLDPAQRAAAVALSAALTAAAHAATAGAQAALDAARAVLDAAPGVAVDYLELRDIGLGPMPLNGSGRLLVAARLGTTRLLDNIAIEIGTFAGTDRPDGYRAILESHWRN

Row | Compound | inhibition
1 | Cc1cc(C(=O)NCCCc2ccccc2)no1 | 10% (inactive)
2 | Cc1ccc(-c2nnn(CC(=O)NC3CC4CCC3C4)n2)cc1 (stereo unspecified) | 4% (inactive)
3 | CC1=C(C(=O)OC2CCCC2)C(c2ccc(C)o2)C2=C(CC(c3cccs3)CC2=O)N1 (stereo unspecified) | 0% (inactive)
4 | COCC(=O)n1nc(NCc2ccc(OC)cc2)nc1NCc1ccc(OC)cc1 | 0% (inactive)
5 | Cc1ccc(C)c(N2CCN(CCCNC(=O)Cn3cc4c(n3)CCC(C)C4)CC2)c1 (stereo unspecified) | 8% (inactive)
6 | COc1cccc(C(=O)NC2=NCCS2)c1 | 0% (inactive)
7 | COCCn1c(C23CC4CC(CC(C4)C2)C3)n[nH]c1=S | 0% (inactive)
8 | Cc1cccc(N2C(=O)CC(N3CCN(c4cccc(C(F)(F)F)c4)CC3)C2=O)c1 (stereo unspecified) | 1% (inactive)
9 | COc1ccccc1CNC(=O)C(C)NS(=O)(=O)c1ccccc1 (stereo unspecified) | 3% (inactive)
10 | Cc1ccc(CNC(=O)C2CCCN(S(=O)(=O)c3cnc[nH]3)C2)cc1 (stereo unspecified) | 2% (inactive)
11 | COc1ccc(N2CCN(C(=O)CN3C(=O)C4CC=CCC4C3=O)CC2)cc1 (stereo unspecified) | 0% (inactive)
12 | CC(C)NC(=O)CSc1nc2ccccc2n1-c1ccccc1 | 1% (inactive)
13 | Cc1cc(NC(=O)c2cc3ccccc3o2)cc(C)c1OCC(=O)N1CCOCC1 | 0% (inactive)
14 | COc1ccc(OCCCC(=O)Nc2nncs2)cc1 | 0% (inactive)
15 | CCC(c1nnnn1CCOC)N(Cc1ccc(C)cc1)Cc1cc2cc(OC)ccc2[nH]c1=O (stereo unspecified) | 0% (inactive)
16 | O=C(CN(c1ccc(F)cc1)S(=O)(=O)c1ccc2c(c1)OCCO2)NCC1CCCO1 (stereo unspecified) | 0% (inactive)
